# Assay results from PubChem BioAssay (NCATS).
# Where “and” joins values, the source holds several entries; their conditions need not be identical. Equal values may be shown once. A number with no mark means an inactive call. Results filed as inconclusive are left out. Calls of active or inactive are those of the source. Calls come from the whole dose curve; as a rule, active = well fitted curve in the direction sought with a large enough effect; inconclusive = small, poorly fitted or top-dose-only effect, or another doubt; inactive = no such curve, though single readings can be large; an effect the other way counts as inactive or inconclusive.
# Key:
# [1] = molecular target: Cytochrome P450 3A4 (Homo sapiens) (UniProt P08684); assay: qHTS Assay for Inhibitors and Substrates of Cytochrome P450 3A4 (AID 884); settings: recombinant CYP3A4, Luciferin-PPXE luminescence; series mostly up to 57.1 µM; note: nearly all actives have a fitted effect of over 50% in size; note: potency is the fitted concentration of half-maximal effect; for activity change, negative = inhibition: % is set by controls: 0 for no effect and ±100 for the full control effect
# How it was run: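 20 nM human CYP3A4 with 25 uM Luciferin-PPXE (at KM) in 200 mM KPO4, preincubated 10 min with compound; NADPH regeneration started a 60 min RT reaction. Luciferin detected by luminescence, normalized to 57 uM ketoconazole as full inhibition.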
# [2] = molecular target: Cytochrome P450 3A4 (Homo sapiens) (UniProt P08684); assay: qHTS Assay for Activators of Cytochrome P450 3A4 (AID 885); settings: recombinant CYP3A4, Luciferin-PPXE luminescence, 60 min; series mostly up to 57.1 µM; note: nearly all actives have a fitted effect of over 65% in size
# How it was run: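 Steps: enzyme/substrate mix dispensed; compound added, 10 min RT; NADPH regeneration solution added, 60 min RT; luciferin detection buffer stops reaction; 20 min later luminescence measured.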
# [3] = molecular target: Cytochrome P450 2D6 (Homo sapiens) (UniProt P10635); assay: qHTS Assay for Inhibitors and Substrates of Cytochrome P450 2D6 (AID 891); settings: recombinant CYP2D6, luciferin-ME EGE luminescence; series mostly up to 11.4 µM; note: nearly all actives have a fitted effect of over 60% in size; note: potency is the fitted concentration of half-maximal effect;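 for activity change, negative = inhibition: luciferin methyl ether substrate demethylated by CYP2D6 with NADPH regeneration; % is set by controls: 0 for no effect and ±100 for the full control effect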
# How it was run: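 Human CYP2D6 (5 nM) with 30 uM Luciferin-ME EGE (at Km) in 100 mM KPO4, compound preincubated 10 min, then NADPH regeneration system for 60 min at room temperature. Luciferin read by luminescence; normalized to 1.43 uM quinidine.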
# [4] = molecular target: Cytochrome P450 2C19 (Homo sapiens) (UniProt P33261); assay: qHTS Assay for Inhibitors and Substrates of Cytochrome P450 2C19 (AID 899); settings: recombinant CYP2C19, luciferin-H EGE luminescence; series mostly up to 11.4 µM; note: potency is the fitted concentration of half-maximal effect; nearly all actives have a fitted effect of over 60% in size
# How it was run: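 In 50mM KPO4, the reaction held 5nM enzyme and KM-level (10uM) Luciferin-H EGE; it ran 60 min at 37C after NADPH regeneration and a 10 min compound preincubation. Luminescence values were scaled to 57uM ketoconazole as complete inhibition.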
# Chain of Cytochrome P450 3A4 (Homo sapiens) (P08684 whole entry, looked up): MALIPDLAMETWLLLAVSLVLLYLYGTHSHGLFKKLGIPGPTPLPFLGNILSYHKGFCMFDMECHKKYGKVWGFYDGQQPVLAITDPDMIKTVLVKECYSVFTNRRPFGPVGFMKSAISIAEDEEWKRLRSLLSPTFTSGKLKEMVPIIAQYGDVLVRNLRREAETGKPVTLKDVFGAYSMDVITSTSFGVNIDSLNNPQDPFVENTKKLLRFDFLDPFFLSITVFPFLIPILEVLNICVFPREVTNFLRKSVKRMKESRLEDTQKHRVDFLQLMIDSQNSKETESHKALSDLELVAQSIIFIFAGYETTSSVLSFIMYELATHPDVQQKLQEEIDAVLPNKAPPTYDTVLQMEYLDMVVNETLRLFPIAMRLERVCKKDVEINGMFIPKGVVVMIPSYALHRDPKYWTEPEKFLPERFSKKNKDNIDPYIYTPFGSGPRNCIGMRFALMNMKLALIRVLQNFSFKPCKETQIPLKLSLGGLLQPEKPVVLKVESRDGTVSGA
# Chain of Cytochrome P450 2D6 (Homo sapiens) (P10635 whole entry, looked up): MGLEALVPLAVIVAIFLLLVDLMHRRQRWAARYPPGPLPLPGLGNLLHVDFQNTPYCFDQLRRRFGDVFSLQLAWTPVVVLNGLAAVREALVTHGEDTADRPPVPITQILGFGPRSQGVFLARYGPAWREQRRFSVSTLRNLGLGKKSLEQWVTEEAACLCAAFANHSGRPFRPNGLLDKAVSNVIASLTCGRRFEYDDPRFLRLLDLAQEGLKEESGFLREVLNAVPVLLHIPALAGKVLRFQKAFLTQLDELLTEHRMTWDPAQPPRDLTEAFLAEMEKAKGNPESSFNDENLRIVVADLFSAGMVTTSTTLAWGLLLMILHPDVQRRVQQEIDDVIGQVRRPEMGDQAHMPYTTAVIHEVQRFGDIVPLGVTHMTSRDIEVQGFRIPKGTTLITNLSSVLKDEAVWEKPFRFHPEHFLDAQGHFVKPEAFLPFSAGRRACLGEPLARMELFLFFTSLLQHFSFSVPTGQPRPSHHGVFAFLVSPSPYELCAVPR
# Chain of Cytochrome P450 2C19 (Homo sapiens) (P33261 whole entry, looked up): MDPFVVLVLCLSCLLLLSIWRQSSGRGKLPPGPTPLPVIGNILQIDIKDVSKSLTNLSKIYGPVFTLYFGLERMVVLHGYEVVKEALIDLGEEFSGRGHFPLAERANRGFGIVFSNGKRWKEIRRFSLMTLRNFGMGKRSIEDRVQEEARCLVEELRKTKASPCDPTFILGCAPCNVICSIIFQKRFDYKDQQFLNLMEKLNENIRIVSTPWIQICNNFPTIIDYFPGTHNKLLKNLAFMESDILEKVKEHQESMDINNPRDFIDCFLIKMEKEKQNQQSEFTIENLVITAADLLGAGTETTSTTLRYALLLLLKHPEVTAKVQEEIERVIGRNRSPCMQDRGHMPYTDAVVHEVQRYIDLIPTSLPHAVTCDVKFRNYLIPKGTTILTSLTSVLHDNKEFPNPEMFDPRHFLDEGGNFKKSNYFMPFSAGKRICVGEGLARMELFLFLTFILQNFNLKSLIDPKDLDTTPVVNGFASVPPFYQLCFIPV
structure (smiles),measurement,setting,value
CCC1=C2CC[C@H]3C(=O)N(c4ccccc4)C(=O)[C@H]3[C@H]2[C@@]2(C)C(=NCC(=O)OC)OC(=O)N2C1=O,Potency,[1],15.8 µM (active)
same,Potency,[2],inactive
COc1cccc([C@@H]2Oc3ccc(OC)cc3/C(=N/O[C@@H](C)CN3CCCc4nc(C)c(C)cc43)[C@@H]2O)c1,Potency,[1],3.16 µM (active)
same,"activity change, positive = activation",[2],-92.2% [at 11.4 µM]
CCC1=C2CC[C@H]3C(=O)NC(=O)[C@H]3[C@H]2[C@@]2(C)C(=NCCc3c[nH]c4ccccc34)OC(=O)N2C1=O,Potency,[1],12.6 µM (active)
same,Potency,[2],inactive
S=C=Nc1cccc(NC(=S)NCCCCNC(=S)Nc2cccc(N=C=S)c2)c1,Potency,[1],3.16 µM (active)
same,Potency,[2],inactive
CC(C)c1ccccc1S(=O)(=O)c1cc(N)c2ncccc2c1[N+](=O)[O-],Potency,[1],1 µM (active)
same,Potency,[2],inactive
N#Cc1ccc(C23CC4(C2)[C@H](CN(Cc2cccnc2)[C@@H]4c2ccccc2)C3c2ccc(C(F)(F)F)cc2)cc1 (stereo partly specified),Potency,[1],6.31 µM (active)
same,Potency,[2],inactive
CCC1=C(OC(=O)N(CC)CC)N2C(=O)OC(=NCC3CC3)[C@]2(Cc2ccccc2)[C@H]2C1=CC[C@H]1C(=O)N(c3ccccc3)C(=O)[C@H]12,Potency,[1],2.51 µM (active)
same,Potency,[2],inactive
CCC1=C(OC(=O)N(CC)CC)N2C(=O)OC(=NCC3CC3)[C@]2(Cc2ccccc2)[C@H]2C1=CC[C@H]1C(=O)N(C)C(=O)[C@H]12,Potency,[1],3.98 µM (active)
same,Potency,[2],inactive
CO/N=C\c1ccc(C(=O)N2[C@H](c3ccc(C)cc3)[C@@H](C)CC[C@H]2C(=O)OC)cc1,Potency,[1],3.16 µM (active)
same,"activity change, positive = activation",[2],-64.1% [at 11.4 µM]
COC(=O)[C@@H]1C[C@@H]2CC[C@@H](O)C[C@@H]2N1Cc1ccc(OC)cc1,Potency,[1],15.8 µM (active)
same,Potency,[2],inactive
O=C(/C=C\c1ccc2c(c1)OCO2)c1ccc(F)cc1,Potency,[1],3.16 µM (active)
same,"activity change, positive = activation",[2],-89.5% [at 11.4 µM]
COc1ccc(OC2C=CC(c3ccccc3)OC2CO)cc1 (stereo unspecified),Potency,[1],3.98 µM (active)
same,"activity change, positive = activation",[2],-66.9% [at 11.4 µM]
CCCOc1ccc(Br)cc1-c1cc(-c2ccc(Cl)cc2)[nH]c1-c1ccncc1,Potency,[1],1.26 µM (active)
same,Potency,[2],inactive
C/C(CCC(=O)OC[C@@H]1O[C@H](C#Cc2ccccc2)C=C[C@@H]1Oc1ccc(C)cc1)=N/OC[C@@H](O)[C@H]1O[C@H]2OC(C)(C)O[C@H]2[C@@H]1O,Potency,[1],3.98 µM (active)
same,"activity change, positive = activation",[2],-117% [at 11.4 µM]
CCC1=C(OC(=O)N(CC)CC)N2C(=O)OC(=NCC(=O)OC)[C@]2(C)[C@H]2C1=CC[C@H]1C(=O)N(CC(=O)OC)C(=O)[C@H]12,Potency,[1],10 µM (active)
same,Potency,[2],inactive
CC(=O)OC[C@@H]1O[C@H](C/C=N\O[C@@H](C)c2cc(-c3c(C)cc(C)cc3C)no2)C=C[C@@H]1OC(C)=O,Potency,[1],3.16 µM (active)
same,"activity change, positive = activation",[2],-77.7% [at 11.4 µM]
COC(=O)C/C=C\[C@@H](C)[C@@H](/C=N\OCC[C@H]1C=C[C@H](OC(C)=O)[C@@H](COC(C)=O)O1)NS(=O)(=O)c1ccc(C)cc1,Potency,[1],3.98 µM (active)
same,"activity change, positive = activation",[2],-95.4% [at 11.4 µM]
CCC1=C2CC[C@H]3C(=O)N(c4ccccc4)C(=O)[C@H]3[C@H]2[C@@]2(Cc3ccccc3)C(=NCC3CC3)OC(=O)N2C1=O,Potency,[1],5.01 µM (active)
same,Potency,[2],inactive
CCC1=C(OC(=O)N(CC)CC)N2C(=O)OC(=NCC(=O)OC)[C@]2(C)[C@H]2C1=CC[C@H]1C(=O)NC(=O)[C@H]12,Potency,[1],12.6 µM (active)
same,Potency,[2],inactive
FC(F)(F)c1ccc(CN2C[C@@H]3C(c4ccccc4)C4(c5cccnc5)CC3(C4)[C@H]2c2ccccc2)cc1 (stereo partly specified),Potency,[1],15.8 µM (active)
same,Potency,[2],inactive
CCC1=C(OC(=O)N(CC)CC)N2C(=O)OC(=NCC(=O)OC)[C@]2(Cc2ccccc2)[C@H]2C1=CC[C@H]1C(=O)NC(=O)[C@H]12,Potency,[1],6.31 µM (active)
same,Potency,[2],inactive
C[C@@H](c1ccccc1)N1C(=O)[C@H]2[C@H]3[C@H](O)[C@H](O)C/C(=N/OC[C@@H](O)COCc4ccco4)[C@H]3CC[C@@H]2C1=O,Potency,[1],3.98 µM (active)
same,"activity change, positive = activation",[2],-66.6% [at 11.4 µM]
COC(=O)c1cccc(C23CC4(C2)[C@H](CN(CC2CCCCC2)[C@@H]4c2ccccc2)C3c2ccc(Cl)nc2)c1 (stereo partly specified),Potency,[1],15.8 µM (active)
same,Potency,[2],inactive
CCC1=C2CC[C@H]3C(=O)N(c4ccccc4)C(=O)[C@H]3[C@H]2[C@@]2(C)C(=NCC3CC3)OC(=O)N2C1=O,Potency,[1],10 µM (active)
same,Potency,[2],inactive
CCC1=C(OC(=O)N(CC)CC)N2C(=O)OC(=NCc3ccccc3)[C@]2(C)[C@H]2C1=CC[C@H]1C(=O)N(CC)C(=O)[C@H]12,Potency,[1],3.16 µM (active)
same,Potency,[2],inactive
COC(=O)[C@@H]1C[C@H]2CC[C@H](O)C[C@H]2N1Cc1ccccc1OC(=O)c1cccs1,Potency,[1],2.51 µM (active)
same,Potency,[2],inactive
CC(=O)OC[C@@H]1O[C@H](CCO/N=C(\C)CCC(=O)OC[C@@H]2O[C@H](C#Cc3ccccc3)C=C[C@@H]2Oc2ccc(C)cc2)C=C[C@@H]1OC(C)=O,Potency,[1],3.16 µM (active)
same,"activity change, positive = activation",[2],-92.8% [at 11.4 µM]
C/C(CCN1CCCc2nc(C)c(C)cc21)=N\O[C@@H](C)c1cn([C@H](CO)Cc2ccccc2)nn1,Potency,[1],2 µM (active)
same,"activity change, positive = activation",[2],-60.4% [at 11.4 µM] and -67% [at 11.4 µM]
COc1ccc(O[C@H]2C=C[C@@H](c3ccccc3)O[C@H]2COC(=O)CC/C(C)=N\O[C@@H](C)c2cc(-c3c(C)cc(C)cc3C)no2)cc1,Potency,[1],3.16 µM (active)
same,"activity change, positive = activation",[2],-63.2% [at 11.4 µM]
COc1cccc([C@@H]2Oc3ccc(OC)cc3C(=O)[C@H]2O)c1,Potency,[1],3.98 µM (active)
same,"activity change, positive = activation",[2],-83.3% [at 11.4 µM]
CCN1C(=O)[C@H]2[C@H]3[C@H](O)[C@H](O)C/C(=N/O[C@@H](C)c4cc(-c5c(C)cc(C)cc5C)no4)[C@@H]3CC[C@@H]2C1=O,Potency,[1],3.98 µM (active)
same,"activity change, positive = activation",[2],-72.9% [at 11.4 µM]
CCC1=C2CC[C@H]3C(=O)N(C)C(=O)[C@H]3[C@H]2[C@@]2(C)C(=NCc3ccccc3)OC(=O)N2C1=O,Potency,[1],12.6 µM (active)
same,Potency,[2],inactive
COc1cccc([C@@H]2Oc3ccc(OC)cc3/C(=N/O[C@@H](C)c3cc(-c4c(C)cc(C)cc4C)no3)[C@@H]2O)c1,Potency,[1],1.58 µM (active)
same,"activity change, positive = activation",[2],-90.1% [at 11.4 µM]
CCOC(=O)OCC1OC(C#Cc2ccccc2)C=CC1OC(=O)OCC (stereo unspecified),Potency,[1],3.98 µM (active)
same,"activity change, positive = activation",[2],-79.4% [at 11.4 µM]
same,Potency,[3],inactive
same,Potency,[4],2.51 µM (active)
Nc1ccccc1C(=O)/C=C\c1ccc2c(c1)OCO2,Potency,[1],3.16 µM (active)
same,"activity change, positive = activation",[2],-84.3% [at 11.4 µM]
same,Potency,[3],3.16 µM (active)
COC(=O)[C@@H]1CC[C@H](C)[C@@H](c2ccc(C)cc2)N1C(=O)c1ccc(/C=N\OC[C@@H](C)[C@H](OCc2ccccc2)C(C)C)cc1,Potency,[1],3.98 µM (active)
same,"activity change, positive = activation",[2],-66.5% [at 11.4 µM]
same,Potency,[3],3.98 µM (active)
C=C(C)C(O)/C=C/c1ccc(C)cc1 (stereo unspecified),Potency,[1],3.98 µM (active)
same,"activity change, positive = activation",[2],-72.8% [at 11.4 µM]
same,Potency,[3],inactive
CC(C)CCN1CCc2nc(COc3ccccc3)c3c(c2C1)COC(C)C3 (stereo unspecified),Potency,[1],3.16 µM (active)
same,"activity change, positive = activation",[2],-76.7% [at 11.4 µM]
same,Potency,[3],inactive
CC(=O)OC[C@H]1O[C@@H](O/N=C(\C)CCC(=O)OC[C@@H]2O[C@H](C#Cc3ccccc3)C=C[C@@H]2Oc2ccc(C)cc2)[C@H](OC(C)=O)[C@@H](OC(C)=O)[C@H]1OC(C)=O,Potency,[1],3.16 µM (active)
same,"activity change, positive = activation",[2],-90.4% [at 11.4 µM]
same,Potency,[3],3.98 µM (active)
COc1ccc(O[C@H]2C=C[C@@H](c3ccccc3)O[C@H]2CO/N=C\C[C@@H]2C=C[C@H](OC(C)=O)[C@H](COC(C)=O)O2)cc1,Potency,[1],3.98 µM (active)
same,"activity change, positive = activation",[2],-90.6% [at 11.4 µM]
same,Potency,[4],0.794 µM (active)
CCCCC#CC1C=CC(Oc2ccc(C(=O)OC)cc2)C(COC(=O)OCC)O1 (stereo unspecified),Potency,[1],3.98 µM (active)
same,"activity change, positive = activation",[2],-80.8% [at 11.4 µM]
same,Potency,[3],inactive
COC(=O)C1=C2N(Cc3ccccc3)C(C)=C(C(=O)OC)C(c3ccccc3)N2C(=O)[C@](O)(C(=O)OC)C1 (stereo partly specified),"activity change, negative = inhibition",[1],-26.5% [at 11.4 µM]
same,"activity change, positive = activation",[2],-51.3% [at 11.4 µM]
same,Potency,[3],inactive
FC(F)(F)c1ccc(C2[C@H]3CN(Cc4cccnc4)[C@H](c4ccccc4)C34CC2(c2ccccc2)C4)cc1 (stereo partly specified),Potency,[1],3.16 µM (active)
same,Potency,[2],inactive
COc1ccc(O[C@H]2C=C[C@@H](c3ccccc3)O[C@@H]2CO/N=C(\C)CCN2CCCCc3nc(C)c(C)cc32)cc1,Potency,[1],3.98 µM (active)
same,"activity change, positive = activation",[2],-86.9% [at 11.4 µM]
same,Potency,[4],2.51 µM (active)
C=CCOC(=O)C(C(C)=O)C(NC(=O)OC)c1ccc(Cl)cc1 (stereo unspecified),Potency,[1],1.26 µM (active)
same,"activity change, positive = activation",[2],-107% [at 11.4 µM]
same,Potency,[3],inactive
same,Potency,[4],0.251 µM (active)
COc1cccc([C@H]2Oc3ccc(OC)cc3/C(=N\O[C@@H]3O[C@H](COC(C)=O)[C@H](OC(C)=O)[C@H](OC(C)=O)[C@H]3OC(C)=O)[C@@H]2O)c1,Potency,[1],3.16 µM (active)
same,"activity change, positive = activation",[2],-77% [at 11.4 µM]
same,Potency,[3],3.16 µM (active)
C=CCC1C=CC(Oc2ccc(OC)cc2)C(COC(=O)c2ccc(Br)cc2)O1 (stereo unspecified),Potency,[1],3.16 µM (active)
same,"activity change, positive = activation",[2],-92.4% [at 11.4 µM]
same,Potency,[4],3.16 µM (active)
Cn1c(-c2nc(-c3ccccc3)cs2)nc2ccccc21,Potency,[1],10 µM (active)
same,Potency,[2],inactive
